In the supplement of paper PMC10037445:
Whole data set: some 2,900 compounds, median “NF-kB SEAP reporter activity, fold change vs agonist alone” near 0.99, cut for the highest 2% near 2.6. Many of the other results were omitted from the sample, so the highest values are more common in it than they were.

Legend:
RAW-Dual [1] = assay: NF-kB SEAP reporter activity, fold change vs agonist alone; cytotoxicity flag (confluency mask): cytotoxic (confluency <70% of control); higher = enhanced NF-kB activity
Method in brief: (§1)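 Cytotoxic wells were those whose IncuCyte confluency was below 70% of agonist controls in both mask sets. The cells were RAW-Dual macrophages at 50,000 cells/well in DMEM on 384-well plates, dosed with 50 nL of library stock by pin tool, stimulated with a PRR agonist 1 h later, and kept at 37 °C, 5% CO2 for 20 hours. IRF and NF-κB reporter activity, as fold change over agonist-alone wells, came from supernatant read by QuantiLuc luminescence and QuantiBlue absorbance, respectively.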

RAW-Dual [2] = assay: NF-kB SEAP reporter activity, fold change vs agonist alone; higher = enhanced NF-kB activity; conditions: library stock concentration (final ~1000-fold dilution): 10 mM
Method in brief: as §1

RAW-Dual [3] = assay: NF-kB SEAP reporter activity, fold change vs agonist alone; cytotoxicity flag (confluency mask): not cytotoxic; higher = enhanced NF-kB activity
Method in brief: as §1

[4] = agonist: ODN 1826 (TLR9) 0.5 ug/mL
[5] = agonist: Pam2CSK4 (TLR2/6) 0.1 ug/mL
[6] = agonist: Pam3CSK4 (TLR2/1) 0.1 ug/mL
[7] = cytotoxicity flag (confluency mask): cytotoxic (confluency <70% of control), agonist: Imiquimod (TLR7) […]
[8] = cytotoxicity flag (confluency mask): cytotoxic (confluency <70% of control), agonist: MPLA (TLR4) […]
[9] = cytotoxicity flag (confluency mask): not cytotoxic, agonist: MPLA (TLR4) […]
[10] = cytotoxicity flag (confluency mask): not cytotoxic, agonist: Imiquimod (TLR7) […]

## Cc1cc(O)c(-c2ccc(C(C)CN(C)C)cc2)c2c1[nH]c(=O)c1sccc12.Cl.Cl (stereo unspecified) (library stock concentration (final ~1000-fold dilution): 10 mM)
RAW-Dual [1]; agonist: LPS (TLR4) 0.1 ug/mL
  NF-kB SEAP reporter activity: 0.764
RAW-Dual [1]; [4]
  NF-kB SEAP reporter activity: 0.357
RAW-Dual [1]; [5]
  NF-kB SEAP reporter activity: 0.311
RAW-Dual [1]; [6]
  NF-kB SEAP reporter activity: 0.482

## Cc1cc(O)c(-c2ccc(C(C)CN(C)C)cc2)c2c1[nH]c(=O)c1sccc12.Cl.Cl (stereo unspecified)
RAW-Dual [2]; [7]
  NF-kB SEAP reporter activity: 1.2
RAW-Dual [2]; [8]
  NF-kB SEAP reporter activity: 1.37

## CC(N)C12CC3CC(CC(C3)C1)C2.Cl (stereo unspecified) (library stock concentration (final ~1000-fold dilution): 10 mM)
RAW-Dual [3]; agonist: LPS (TLR4) 0.1 ug/mL
  NF-kB SEAP reporter activity: 1.15
RAW-Dual [3]; [4]
  NF-kB SEAP reporter activity: 0.619
RAW-Dual [3]; [5]
  NF-kB SEAP reporter activity: 1.24
RAW-Dual [3]; [6]
  NF-kB SEAP reporter activity: 0.847

## CC(N)C12CC3CC(CC(C3)C1)C2.Cl (stereo unspecified)
RAW-Dual [2]; [9]
  NF-kB SEAP reporter activity: 1.06

## O=C(Cn1nnc(-c2ccncc2)c1-c1ccccc1)Nc1ccc(-c2ccccc2)cn1
RAW-Dual [2]; [10]
  NF-kB SEAP reporter activity: 0.711
RAW-Dual [2]; [9]
  NF-kB SEAP reporter activity: 0.961

## O=C(Cn1nnc(-c2ccncc2)c1-c1ccccc1)Nc1ccc(-c2ccccc2)cn1 (library stock concentration (final ~1000-fold dilution): 10 mM)
RAW-Dual [3]; agonist: LPS (TLR4) 0.1 ug/mL
  NF-kB SEAP reporter activity: 1.06
RAW-Dual [3]; [4]
  NF-kB SEAP reporter activity: 0.623
RAW-Dual [3]; [5]
  NF-kB SEAP reporter activity: 0.34
RAW-Dual [3]; [6]
  NF-kB SEAP reporter activity: 0.345

## Cc1noc(C)c1-c1ccc2[nH]c(=O)n3c2c1OCC3c1ccccn1 (stereo unspecified) (library stock concentration (final ~1000-fold dilution): 10 mM)
RAW-Dual [3]; agonist: LPS (TLR4) 0.1 ug/mL
  NF-kB SEAP reporter activity: 1.61
RAW-Dual [3]; [4]
  NF-kB SEAP reporter activity: 1.67
RAW-Dual [3]; [5]
  NF-kB SEAP reporter activity: 0.501
RAW-Dual [3]; [6]
  NF-kB SEAP reporter activity: 1.34

## Cc1noc(C)c1-c1cnc2c(-c3ccc(C(=O)O)cc3)cn(C(C)c3ccccn3)c2c1 (stereo unspecified)
RAW-Dual [2]; [10]
  NF-kB SEAP reporter activity: 1.59
RAW-Dual [2]; [9]
  NF-kB SEAP reporter activity: 2.29

## Cc1noc(C)c1-c1ccc2[nH]c(=O)n3c2c1OCC3c1ccccn1 (stereo unspecified)
RAW-Dual [2]; [10]
  NF-kB SEAP reporter activity: 1.5
RAW-Dual [2]; [9]
  NF-kB SEAP reporter activity: 2.28

## COc1cc2c(cc1-c1c(C)noc1C)ncc1[nH]c(=O)n(C(C)c3ccccn3)c12 (stereo unspecified) (library stock concentration (final ~1000-fold dilution): 10 mM)
RAW-Dual [1]; agonist: LPS (TLR4) 0.1 ug/mL
  NF-kB SEAP reporter activity: 4.87
RAW-Dual [1]; [4]
  NF-kB SEAP reporter activity: 2.55
RAW-Dual [1]; [5]
  NF-kB SEAP reporter activity: 0.529
RAW-Dual [1]; [6]
  NF-kB SEAP reporter activity: 1.93

## Cc1noc(C)c1-c1cnc2c(-c3ccc(C(=O)O)cc3)cn(C(C)c3ccccn3)c2c1 (stereo unspecified) (library stock concentration (final ~1000-fold dilution): 10 mM)
RAW-Dual [3]; agonist: LPS (TLR4) 0.1 ug/mL
  NF-kB SEAP reporter activity: 2.32
RAW-Dual [3]; [4]
  NF-kB SEAP reporter activity: 1.73
RAW-Dual [3]; [5]
  NF-kB SEAP reporter activity: 0.767
RAW-Dual [3]; [6]
  NF-kB SEAP reporter activity: 2.09

## COc1cc2c(cc1-c1c(C)noc1C)ncc1[nH]c(=O)n(C(C)c3ccccn3)c12 (stereo unspecified)
RAW-Dual [2]; [7]
  NF-kB SEAP reporter activity: 2.61
RAW-Dual [2]; [8]
  NF-kB SEAP reporter activity: 2.46

## C=CC(=O)N1CCC(C2CCNc3c(C(N)=O)c(-c4ccc(Oc5ccccc5)cc4)nn32)CC1 (stereo unspecified)
RAW-Dual [2]; [10]
  NF-kB SEAP reporter activity: 0.477
RAW-Dual [2]; [9]
  NF-kB SEAP reporter activity: 0.541

## C=CC(=O)N1CCC(C2CCNc3c(C(N)=O)c(-c4ccc(Oc5ccccc5)cc4)nn32)CC1 (stereo unspecified) (library stock concentration (final ~1000-fold dilution): 10 mM)
RAW-Dual [3]; agonist: LPS (TLR4) 0.1 ug/mL
  NF-kB SEAP reporter activity: 0.708
RAW-Dual [3]; [4]
  NF-kB SEAP reporter activity: 0.413
RAW-Dual [3]; [5]
  NF-kB SEAP reporter activity: 0.25
RAW-Dual [3]; [6]
  NF-kB SEAP reporter activity: 0.279

## Cn1c(=O)cc(C(=O)Nc2ccc3c(c2)OCCO3)c2ccccc21 (library stock concentration (final ~1000-fold dilution): 10 mM)
RAW-Dual [3]; agonist: LPS (TLR4) 0.1 ug/mL
  NF-kB SEAP reporter activity: 0.989
RAW-Dual [3]; [4]
  NF-kB SEAP reporter activity: 1.02
RAW-Dual [3]; [5]
  NF-kB SEAP reporter activity: 0.995
RAW-Dual [3]; [6]
  NF-kB SEAP reporter activity: 1.07

## Cn1c(=O)cc(C(=O)Nc2ccc3c(c2)OCCO3)c2ccccc21
RAW-Dual [2]; [10]
  NF-kB SEAP reporter activity: 0.997
RAW-Dual [2]; [9]
  NF-kB SEAP reporter activity: 0.999

## CC#CCn1c(N2CCCC(N)C2)nc2c1c(=O)n(Cc1nc(C)c3ccccc3n1)c(=O)n2C (stereo unspecified) (library stock concentration (final ~1000-fold dilution): 10 mM)
RAW-Dual [3]; agonist: LPS (TLR4) 0.1 ug/mL
  NF-kB SEAP reporter activity: 1.31
RAW-Dual [3]; [4]
  NF-kB SEAP reporter activity: 0.823
RAW-Dual [3]; [5]
  NF-kB SEAP reporter activity: 1.05
RAW-Dual [3]; [6]
  NF-kB SEAP reporter activity: 1.17

## CC#CCn1c(N2CCCC(N)C2)nc2c1c(=O)n(Cc1nc(C)c3ccccc3n1)c(=O)n2C (stereo unspecified)
RAW-Dual [2]; [10]
  NF-kB SEAP reporter activity: 0.851
RAW-Dual [2]; [9]
  NF-kB SEAP reporter activity: 1

## O=c1ccoc2cc(O)ccc12
RAW-Dual [2]; [10]
  NF-kB SEAP reporter activity: 1.18
RAW-Dual [2]; [9]
  NF-kB SEAP reporter activity: 1.15

## O=c1ccoc2cc(O)ccc12 (library stock concentration (final ~1000-fold dilution): 10 mM)
RAW-Dual [3]; agonist: LPS (TLR4) 0.1 ug/mL
  NF-kB SEAP reporter activity: 1.85
RAW-Dual [3]; [4]
  NF-kB SEAP reporter activity: 1.15
RAW-Dual [3]; [5]
  NF-kB SEAP reporter activity: 1.04
RAW-Dual [3]; [6]
  NF-kB SEAP reporter activity: 0.865

## CC1COC(Nc2ccc3ncnc(Nc4ccc(OCc5nccs5)c(Cl)c4)c3c2)=N1 (stereo unspecified) (library stock concentration (final ~1000-fold dilution): 10 mM)
RAW-Dual [3]; agonist: LPS (TLR4) 0.1 ug/mL
  NF-kB SEAP reporter activity: 0.991
RAW-Dual [3]; [4]
  NF-kB SEAP reporter activity: 0.507
RAW-Dual [3]; [5]
  NF-kB SEAP reporter activity: 0.602
RAW-Dual [3]; [6]
  NF-kB SEAP reporter activity: 0.911

## CC1COC(Nc2ccc3ncnc(Nc4ccc(OCc5nccs5)c(Cl)c4)c3c2)=N1 (stereo unspecified)
RAW-Dual [2]; [10]
  NF-kB SEAP reporter activity: 1.28
RAW-Dual [2]; [9]
  NF-kB SEAP reporter activity: 1.03

## C=CC(=O)Nc1ccc2ncnc(Nc3ccc(OCc4cccc(F)c4)c(Cl)c3)c2c1.Cc1ccc(S(=O)(=O)O)cc1 (library stock concentration (final ~1000-fold dilution): 10 mM)
RAW-Dual [3]; agonist: LPS (TLR4) 0.1 ug/mL
  NF-kB SEAP reporter activity: 0.275
RAW-Dual [3]; [4]
  NF-kB SEAP reporter activity: 0.575
RAW-Dual [3]; [5]
  NF-kB SEAP reporter activity: 0.254
RAW-Dual [3]; [6]
  NF-kB SEAP reporter activity: 0.377

## CS(=O)(=O)CCNCc1ccc(-c2ccc3ncnc(Nc4ccc(OCc5cccc(F)c5)c(Cl)c4)c3c2)o1
RAW-Dual [2]; [10]
  NF-kB SEAP reporter activity: 2.12
RAW-Dual [2]; [9]
  NF-kB SEAP reporter activity: 2
